“And” between values parts separate entries of the source, which are not always exact repeats. Equal values may be shown once. Results filed as inconclusive are left out. A call without a number means that no potency is given here. The source made the active and inactive calls. The call rests on the fitted dose curve; in most records, active means well fitted activation curve with a large enough effect in the repeat runs; inconclusive means weak or mixed curves; inactive means flat fitted curve, though single readings scatter.

Consider ten molecules from PubChem BioAssay (Tox21).
Potency means the concentration at half of the fitted maximal effect.

The nature of the assay: Caspase-3/7 induction in HepG2 cells by small molecules, qHTS assay (AID 1346978). Further: nearly all actives have a fitted effect of over 15% in size. Conditions: HepG2 caspase-3/7 activation, Caspase-Glo luminescence, 17 h; series mostly up to 92.4 µM. An outline of the steps: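 Caspase-3/7 induction was measured by Caspase-Glo 3/7 luminescence (30 min, room temperature) after a 17 hr compound exposure of wild-type HepG2 cells seeded at 2,000 per well and pre-incubated 5 hr.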
Background: In qHTS, concentration-response curves come from the screen itself.
For `COC(=O)[C@]1(C)CCC[C@@]2(C)[C@H]1CC=C1C=C(C(C)C)CC[C@@H]12`, the Potency entry was “inactive”. `CC(=O)Nc1ccc(O)cc1`: the Potency entry was “inactive”. With `CCCCCCCCCCCCOC(=O)c1cc(O)c(O)c(O)c1` the figure was 60.9 µM (active) and 68.6 µM (active); with `CCN(CC)CCOc1ccc(C(O)(Cc2ccc(Cl)cc2)c2ccc(C)cc2)cc1` (stereo not given), 33.5 µM (active); with `CS(C)(=O)=O`, “inactive”. The entry for `CCCCCCCC/C=C\CCCCCCCC(=O)OCCOC(=O)CCCCCCC/C=C\CCCCCCCC` is “inactive”; for `Cc1cc(Nc2ccc(O)cc2)ccc1N` it is “inactive”. The figure for `CSc1ccc2c(c1)N(CCC1CCCCN1C)c1ccccc1S2` (stereo not given) is 30.5 µM (active). Take `CN(Cc1cc(Br)cc(Br)c1N)C1CCCCC1`: the Potency result was “inactive”. The entry for `C=C1C(C)(C)[C@@]2(Cl)C(Cl)[C@]1(Cl)C(Cl)(Cl)C2(Cl)Cl` (stereo not given in full) is “inactive”.
